# Screens as filed in PubChem.
# Compounds with a hit are over-represented: about 14% of the library has one in this group of screens.
# Shiga toxin inh = blocks Shiga toxin action in Vero cells; Vero cells, Shiga toxin protein synthesis inhibition reporter; inhibition, % at 38.7 µM; 290,000 tested, 9.2% active; AID 2315; in the data active = inhibition mostly above about 28%, no sharp cut-off; inactive = mostly below about 43%; note: 0% is about no effect
# FBPA Giardia inh = inhibitors of Giardia lamblia fructose-1,6-bisphosphate aldolase; A8B2U2; purified Giardia FBPA; 290,000 tested, 0.71% active; AID 2451; Potency, µM (titrated, usually from 59.6 µM), inactives show at the top dose activity, negative = inhibition, hits mostly inhibitors; note: potency is the fitted concentration of half-maximal effect; % is set by controls: 0 for no effect and ±100 for the full control effect; nearly all actives have a fitted effect of over 55% in size
# Target sequence (A8B2U2 whole entry, looked up): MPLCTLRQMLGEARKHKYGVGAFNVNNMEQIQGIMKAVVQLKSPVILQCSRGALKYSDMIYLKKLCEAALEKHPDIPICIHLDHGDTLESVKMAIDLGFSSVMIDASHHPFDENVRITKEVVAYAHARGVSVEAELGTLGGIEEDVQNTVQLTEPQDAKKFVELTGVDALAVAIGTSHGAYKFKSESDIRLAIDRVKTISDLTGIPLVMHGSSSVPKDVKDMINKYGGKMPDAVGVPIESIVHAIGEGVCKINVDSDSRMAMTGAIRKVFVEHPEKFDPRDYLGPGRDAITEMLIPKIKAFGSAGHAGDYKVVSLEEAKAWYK
#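 Giardia FBPA (40 nM reagent) was preincubated 10 min at RT with compound (up to 57.5 uM final), then substrate plus GAPDH/TPI/NAD/arsenate coupling system with diaphorase/resazurin was added; resorufin fluorescence (525/598 nm) was read after 20 min.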
# LmPK inhibitor = inhibitors of Leishmania mexicana pyruvate kinase. AID 1721. purified LmPK, Kinase-Glo ATP luminescence, 1 h. 290,000 tested, 0.37% active. Potency, µM (series often up to 57.5 µM), for the others: top-dose activity change, negative = inhibition, actives largely listed as inhibitors. Q27686; note: potency is the fitted concentration of half-maximal effect; % is set by controls: 0 for no effect and ±100 for the full control effect
#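 0.1 nM LmPK, 0.5 mM PEP, 0.1 mM ADP; 50 mM imidazole pH 7.2, 7 mM MgCl2, 50 mM KCl; 1 h RT. Kinase-Glo luminescence readout, normalized to no-enzyme (full inhibition) and uninhibited wells.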
# Cycloheximide cs = counter-screen for Shiga toxin inhibitors: cycloheximide protein synthesis inhibition; cell reporter, cycloheximide protein synthesis inhibition counterscreen; max response, %; 300,000 tested, 12% active; AID 2314; in the data active = max response mostly above about 13%, no sharp cut-off; inactive = mostly below about 14%; note: read at 38.3 µM for the half of the compounds with a filed dose; 0% is about no effect
# NS1 function inh = influenza NS1 inhibition; Potency, µM (highest dose often 46.1 µM), for the others: at the top dose activity, positive = more growth; 270,000 tested, 0.4% active; AID 2326; calls by dose curve; note: potency is the fitted concentration of half-maximal effect; actives are rising curves; nearly all actives have a fitted effect of over 50% in size
#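 Compounds were scored for reversing the slow growth caused by influenza A NS1 in S. cerevisiae, measured by optical density at 600 nm. Assay medium contained 2% galactose at pH 6.0; NS1-free yeast of the same strain were the positive control.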
# An asterisk follows results filed as active; ? = inconclusive; . = no result given; [ ] = remark or other dose. Unless noted, calls come from the whole dose curve; as a rule, active = well fitted curve in the direction sought with a large enough effect; inconclusive = small, poorly fitted or top-dose-only effect, or another doubt; inactive = no such curve, though single readings can be large; an effect the other way counts as inactive or inconclusive.
SMILES,Shiga toxin inh,FBPA Giardia inh,LmPK inhibitor,Cycloheximide cs,NS1 function inh
CS(=O)(=O)Nc1ccc(-c2n[nH]c(=S)n2-c2ccccc2)cc1,-16.4,11.3%,10µM*,-4.0,?
CCc1ccccc1NC(=O)N1CCc2ccccc2C1,12.8,-1.4%,5.2%,14.7,-12.8%
O=C(O)c1cccc(S(=O)(=O)NCCc2ccccc2)c1,-10.7,9.9%,-0.1%,-2.5,6.5%
O=C1CCCC(C(C(=O)OCc2ccccc2)C(=O)OCc2ccccc2)C1 (centres undefined),.,0.3%,.,.,.
CC1(C)C[C@@H]2C[C@@](C)(CN2C(=O)c2cc(COc3cccc(C(F)(F)F)c3)on2)C1,42.4*,.,-2.0%,12.5,-19.8%
O=C(CSc1ccc(Cl)cc1)c1ccco1,64.8*,?,2.4%,41.6,?
CC(=O)NCc1ccc(-c2csc(-c3cccs3)n2)cc1,85.7*,1.8%,-3.9%,20.6*,-20.6%
CCC(CC)C(=O)N1CCCC(c2nc(-c3cccs3)no2)C1 (centres undefined),61.0*,3.1%,-0.2%,17.0,5.1%
Cc1nc(N2CCOCC2)c2nc(-c3ccccc3)n(CCCN(C)C)c2n1,.,0.4%,.,.,.
CC(=O)c1cccc(OCc2cc(C(=O)N3C[C@@H](C)O[C@@H](C)C3)no2)c1,75.1*,-5.8%,4.7%,40.7*,-0.2%
Cc1cccc(-c2cc3nc(-c4ccccc4)cc(=O)n3[nH]2)c1,49.2,-12.9%,5.3%,21.3*,0.2%
COc1ccc(-c2n[nH]c(=S)n2-c2ccc3c(c2)OCCO3)cc1OC,49.8*,-6.5%,?,23.5*,9.5%
CCc1ccc(NC(=O)NC2CCCCCCC2)cc1,119.1*,.,0.3%,53.3*,-4.6%
Fc1ccc(-n2c(Cc3cccs3)n[nH]c2=S)cc1Cl,-2.9,3.0%,-21.0%,-0.5,.
COCCn1c(=O)c(-c2ccc(Cl)cc2)nc2cncnc21,.,-12.5%,.,.,.
CCN(CC)CCCNc1oc(/C=C/c2ccccc2)nc1C#N,23.6,-4.5%,-1.6%,22.4*,1.0%
O=C(Nc1cc(Cl)ccc1N1CCOCC1)c1ccc(Br)o1,65.4*,.,-22.6%,69.4*,0.6%
O=C(NCCc1ccccc1)C1=CCN(S(=O)(=O)c2ccccc2)CC1,34.6,.,7.1%,29.7*,3.5%
Cc1cc2c(=O)n(C)c(SCC(=O)Nc3cccc(F)c3)nc2s1,-3.6,7.9%,8.5%,-8.8,-54.9%
NCCc1c[nH]c2ccc(OC(=O)C(=O)O)cc12,.,.,.,.,-3.5%
O=C(NCCO)c1nc2ccccc2s1,37.1*,5.3%,-4.7%,16.8,0.2%
N/C(=N\OC(=O)N1CCOCC1)c1ccc(Br)cc1,62.2,1.5%,-3.8%,53.1*,4.9%
C/C(N)=C(/C#N)C(=O)CSc1nnc(-c2ccccc2Br)o1,126.3*,-3.6%,-0.4%,54.2*,4.3%
COc1ccc(OCC(=O)N(Cc2sccc2C)C2CCS(=O)(=O)C2)cc1 (centres undefined),1.6,.,-4.3%,-3.3,5.8%
COc1ccc(C(C)=O)cc1CC(C(=O)c1ccc(C)cc1)N(C)C (centres undefined),-3.0,11.4%,1.6%,-3.0,3.6%
SMILES,Shiga toxin inh,FBPA Giardia inh,LmPK inhibitor,Cycloheximide cs,NS1 function inh
O=C(Nc1cccc(Cl)c1N1CCCC1)c1cc2ccccc2o1,28.8*,-0.3%,-1.9%,27.9*,-40.1%
O=C1c2ccccc2C(=O)c2cc(NC(=O)C3CC3)ccc21,32.5*,0.6%,1.2%,20.0*,0.0%
O=C(Nc1ccccc1)C1C2CCCCC21 (centres undefined),64.6*,4.3%,3.9%,21.8*,6.2%
O=C(Nc1ncc(Cc2cccc(Cl)c2)s1)c1ccc([N+](=O)[O-])cc1,-6.5,10.0%,0.4%,-3.0,5.6%
Cc1ccc(Cc2cnc(NC(=O)c3ccco3)s2)cc1,66.7*,0.8%,1.9%,34.8*,-49.5%
N/C(=N\OC(=O)N1CCOCC1)c1ccc(Cl)cc1,52.6*,-1.6%,-1.3%,55.2*,-8.0%
CC(C)Oc1ccc(Cn2c(-c3ccco3)n[nH]c2=S)cc1,11.0,7.7%,14.1µM*,10.4,9.3%
COCc1nc2oc3ccc(F)cc3c(=O)c2cc1C(=O)OC,3.4,-1.3%,-2.6%,14.0,-1.0%
CCC(=O)Nc1ccc2c(c1)Cc1cc(NC(=O)CC)ccc1-2,-9.4,-2.1%,2.8%,-3.3,6.5%
CSCC[C@H](NC(=O)OC(C)(C)C)C(=O)N1CCC(C(=O)NCC(=O)Nc2ccc(C)cc2)CC1,-5.4,-4.1%,-0.5%,-1.4,-2.7%
Cc1ccc(Cc2cnc(NC(=O)C3=NCCN3)s2)cc1,40.1,?,0.5%,4.3,4.4%
CCCc1ccc2oc(C(=O)N3CCN(CC(=O)NC(C)C)CC3)c(C)c2c1,10.8,1.7%,0.7%,10.4,-18.3%
COc1ccc(OC2C=CC(c3ccccc3)OC2CO)c(C(C)=O)c1 (centres undefined),.,1.1%[12.9 µM],.,.,.
Cc1ccc(S(=O)(=O)NC(=O)NCC2CCN(S(=O)(=O)c3ccccc3)CC2)cc1,1.1,-4.7%,-0.5%,2.0,3.0%
O=C(Nc1ncc(Cc2cccc([N+](=O)[O-])c2)s1)c1ccco1,101.7*,-3.2%,6.6%,29.5*,-4.6%
FC(F)(F)c1ccccc1-c1cncnc1NCCN1CCOCC1,.,4.7%,.,.,.
CCOc1ccc2noc3c2c1C(=O)c1ccccc1-3,27.3,?,-4.4%,14.9,-12.3%
CCCCC(=O)Nc1ccc(Br)cn1,60.5,-2.8%,-7.4%,21.9*,-3.8%
Cc1csc(NC(=O)c2ccc(Cl)cc2[N+](=O)[O-])n1,127.9*,-5.4%,0.2%,46.1*,.
COc1ccccc1OCCNC(=O)c1ccc(S(=O)(=O)N(C)C)cc1,12.6,1.6%,-0.4%,-1.3,0.0%
CC(=O)c1ccc(NC(=O)N2CCc3ccccc3C2)cc1,109.1*,-3.5%,-4.6%,29.2*,.
COc1ccc(C)cc1NC(=O)c1cc2ccccc2o1,41.8,-2.8%,-0.8%,40.1,?
COc1ccc(-c2nnc(SCC(=O)/C(C#N)=C(\C)N)o2)cc1,107.1*,-0.9%,-9.4%,38.1*,3.1%
O=C(NCCC1=CCCCC1)C(=O)c1c[nH]c2ccccc12,49.0*,0.5%,0.7%,26.1*,-9.3%
C/C(=N\NC(=O)c1ccn(C)n1)c1ccc(NC(=O)C2CCCC2)cc1,79.2*,0.9%,2.0%,31.5*,6.2%
SMILES,Shiga toxin inh,FBPA Giardia inh,LmPK inhibitor,Cycloheximide cs,NS1 function inh
CCCCC(=O)Nc1ccc(NC(=O)CCCC)nc1,63.3,1.7%,5.4%,12.8*,-1.4%
CC(C)(C)SCCNC(=O)c1ccc(CN2CCc3ccccc3C2)cc1,53.5*,-6.9%,-12.1%,44.0*,0.1%
CCCc1ccc2oc(C(=O)N3CCC[C@H]3CO)c(C)c2c1,28.9*,-11.3%,-2.0%,40.8*,-35.6%
CC(=O)Nc1ccc2c(c1)CCc1ccccc1-2,96.9*,-1.8%,-1.3%,46.5*,-34.0%
COc1ccc(-c2c(C)c3cc(O)ccc3oc2=O)cc1,23.6,2.0%,4.1%,17.7*,-22.8%
Cc1noc(C)c1-c1cc(NCc2ccccc2)ncn1,.,3.4%,.,.,.
CN1CCN(C(=O)c2sc(=S)n(-c3ccccc3)c2N)CC1,-0.3,5.61µM*,-3.6%,-1.6,0.8%
CCOC(=O)c1c(C)[nH]c(C)c1S(=O)(=O)N1CCCCC1,-2.6,7.4%,5.4%,8.5,9.3%
Cc1ccc(-c2n[nH]c(=S)n2-c2ccccc2)cc1,-3.9,11.5%,?,-1.4,-1.5%
